Source: PubChem BioAssay AID624330 (Southern Research Specialized Biocontainment Screening …, 2012)
The whole screen tested about 340,000 compounds, of which about 2,100 (0.62%) were called active.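 How the source made its calls: active means first-screen hits whose inhibition reached a set limit at any dose in the follow-up dose series; inconclusive means inhibition above the set first-screen limit but never retested; inactive means the rest.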 The list is a sample of the results. Potency and affinity values are given separately.

Molecular target: Rac GTPase-activating protein 1 (Homo sapiens) (UniProt Q9H0H5)
Experiment: blockers of MgcRacGAP-driven Rac1 GTP hydrolysis – biochemical, ADP Hunter fluorescence, primary and confirmatory, confirmation (AID 624330);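 further: fluorescence reports GDP produced by GAP-driven GTP hydrolysis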
Conditions: MgcRacGAP-stimulated Rac1 GTP hydrolysis, at 30 µM, hits give high values, GST-tagged Rac1 F28L mutant substrate

Rac GTPase-activating protein 1 (Homo sapiens), sequence (Q9H0H5 whole entry, looked up): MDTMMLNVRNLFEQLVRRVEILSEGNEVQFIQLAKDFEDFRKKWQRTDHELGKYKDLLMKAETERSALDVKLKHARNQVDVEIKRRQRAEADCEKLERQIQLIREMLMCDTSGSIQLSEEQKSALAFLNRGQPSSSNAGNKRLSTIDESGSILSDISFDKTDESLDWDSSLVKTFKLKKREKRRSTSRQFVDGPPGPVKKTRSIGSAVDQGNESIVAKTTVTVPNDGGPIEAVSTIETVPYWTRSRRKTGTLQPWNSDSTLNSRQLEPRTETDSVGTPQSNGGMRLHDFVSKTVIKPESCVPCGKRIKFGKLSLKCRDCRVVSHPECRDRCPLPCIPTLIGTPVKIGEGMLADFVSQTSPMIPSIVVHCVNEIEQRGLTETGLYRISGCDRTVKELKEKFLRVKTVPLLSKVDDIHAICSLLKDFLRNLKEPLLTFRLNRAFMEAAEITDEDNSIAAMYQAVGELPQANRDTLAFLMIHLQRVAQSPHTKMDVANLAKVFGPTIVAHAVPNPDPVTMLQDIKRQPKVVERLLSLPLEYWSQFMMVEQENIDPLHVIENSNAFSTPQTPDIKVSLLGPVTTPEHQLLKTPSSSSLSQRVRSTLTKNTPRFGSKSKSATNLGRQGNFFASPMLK

inhibition, inactive:
CCOCC(=O)N1CCN(Cc2ccc3c(c2)OCO3)CC1 -16%, COc1cccc(C(=O)N2CCN(Cc3ccc4c(c3)OCO4)CC2)c1OC 9.39%, COc1cc(C(=O)N2CCN(Cc3ccc4c(c3)OCO4)CC2)cc(OC)c1OC 13.3%, CCOC(=O)N1CCN(Cc2ccc3c(c2)OCO3)CC1 11.9%, Cc1cc(C)cc(C(=O)N2CCN(Cc3ccc4c(c3)OCO4)CC2)c1 0.95%, COc1cccc(C(=O)N2CCN(Cc3ccccc3Br)CC2)c1 21.5%, COc1cc(OC)cc(C(=O)N2CCN(Cc3ccccc3C(F)(F)F)CC2)c1 11.6%, COc1ccccc1C(=O)N1CCN(Cc2ccc3c(c2)OCO3)CC1 2.13%, Cc1ccccc1NC(=O)N1CCCC1C(=O)NCc1cccs1 (stereo not drawn) 11.4%, CC(=O)Nc1ccc(CN2CCc3c([nH]c4ccccc34)C2C(C)(C)C)cc1 (stereo not drawn) 6.78%, CCCc1n[nH]c2c1/C(=N/O)CC(c1ccccc1)C2 (stereo not drawn) 12.8%, COc1cc(C)c(S(=O)(=O)N2CCCC2)cc1C 4.75%, CN(Cc1ccccc1)C(=O)COC(=O)c1ccc(S(=O)(=O)N(C)C)cc1 9.46%, O=C1C=C(c2ccccc2)C(O)(c2ccccc2)C1 (stereo not drawn) 4.42%, CC1CN(C(=O)CS(=O)(=O)Cc2ccc(Cl)cc2)CC(C)O1 (stereo not drawn) 6.85%, O=C(/C=C/Nc1ccc(F)cc1)c1ccc(Oc2ncccn2)cc1 10.5%, CCCCNS(=O)(=O)c1ccc2nc(SCC(=O)Nc3sccc3C#N)[nH]c2c1 4.59%, COC(=O)C1CCN(C(=O)Cc2ccc(OC)c(OC)c2)CC1 -0.01%, O=C(Cc1cccs1)Nc1nnc(Cc2ccccc2)s1 22.3%, COc1ccc(Cc2nnc(NC(=O)Cc3cccs3)s2)cc1OC 4.75%, CC1=NNC(=O)C1CC(=O)N/N=C(\C)c1cccs1 (stereo not drawn) 3.05%, O=C(CCN1C(=O)c2cccc3cccc(c23)C1=O)Nc1ccccc1 2.77%, C=CCN1C(=O)CSC1=Nc1ccc(C(=O)O)cc1 6.53%, CN1C(=O)CSC1=Nc1ccc(F)cc1 4.45%, COc1ccc(N=C2SCC(=O)N2c2ccc(OC)cc2)cc1 -0.28%, C=CCN1C(=O)CSC1=Nc1cccc(O)c1 3.76%, O=C(NCCN1C(=O)S/C(=C\c2ccccc2Cl)C1=O)C1=COCCO1 3.87%, COc1cc2c(cc1OC)C(C)N(C(=S)Nc1ccccc1)CC2 (stereo not drawn) 7.46%, NC(c1ccncc1)c1ccc(Cl)cc1 (stereo not drawn) 13.9%, COC(=O)c1cccc(N2C(=O)c3ccccc3S2(=O)=O)c1 0.68%, O=C(O)c1cccc(N2CCCC2=O)c1 5.07%, O=C(O)c1cccc(N2CCCC2)c1 15.6%, COC(=O)c1cccc(N2CCCC2=O)c1 9.18%, CCCN(CCC)Cc1c(C(=O)N/N=C/CCc2ccccc2)nnn1-c1nonc1N 11.3%, Nc1ncc2c(n1)CCN(c1ccc([N+](=O)[O-])cc1)C2 7.74%, CC[C@H](C)[C@@H](C(=O)N1CCNCC1)n1cc([C@@H](N)CC(C)C)nn1 0.32%, Cc1ccsc1/C=N/NC(=O)Nc1ccccc1 1.94%, CC(C)(C)c1ccc(/C=N/Nc2cccc(C(=O)O)c2)cc1 6.23%, O=C(O)c1cccc(N/N=C/c2ccc(-c3ccccc3)cc2)c1 -7.28%, O=C(O)c1cccc(N/N=C/c2cn(-c3ccccc3)nc2-c2cccs2)c1 3.09%, CN(C)c1ccc(/C=N/Nc2cccc(C(=O)O)c2)cc1 -3.06%, O=C(O)c1cccc(N/N=C/c2cccc3ccccc23)c1 8.13%, CC(=O)c1ccc(NC(=O)CN2C(=O)NC3(CCc4ccccc43)C2=O)cc1 (stereo not drawn) 1.63%, Cc1ccc(NC(=O)CN2C(=O)NC3(CCc4ccccc43)C2=O)cc1 (stereo not drawn) -6.82%, CCOc1cccc(NC(=O)c2ccc(S(=O)(=O)N3CCCC3)cc2)c1 3.15%, O=S(=O)(c1ccccc1)c1nc(-c2ccco2)oc1NCCCN1CCOCC1 8.7%, O=C(/C=C/c1ccc(Cl)cc1Cl)Nc1cccc(S(=O)(=O)NC2=NCCCCC2)c1 5.67%, Nc1cc(Cl)ccc1Oc1ccccc1 11.6%, Nc1cc(Cl)ccc1Oc1ccc(Cl)cc1 0.58%, COc1ccc(C(=O)COC(=O)CNC(=O)c2ccccc2)cc1F 4.02%, CCOC(=O)c1cnc(SCC(=O)Nc2cc(OC)ccc2OC)nc1N 3.73%, CSCCC(NC(=O)c1ccccc1Cl)C(=O)NCc1ccncc1 (stereo not drawn) 6.71%, CC1CCCN(CCOc2ccc(Br)cc2)C1 (stereo not drawn) 12%, CC1CCCN(CCCOc2ccccc2-c2ccccc2)C1 (stereo not drawn) 18.1%, O=C(/C=C/c1ccco1)NCC1CCCO1 (stereo not drawn) 19.1%, CC(C)(C)C(=O)Cn1c(=O)n(-c2ccc(F)cc2F)c(=O)c2sccc21 13.1%, CNC(=S)N1N=C(c2ccc(C)cc2)CC1c1ccc(OC)c(OC)c1 (stereo not drawn) 2.99%, COC(=O)C[C@H]1c2cc(F)ccc2S(=O)(=O)N1c1ccc(N(C)C)cc1 22.8%, CC(=O)C[C@H]1c2cc(C(F)(F)F)ccc2S(=O)(=O)N1c1ccc(N(C)C)cc1 16.3%, COc1ccc(-n2ncc3c2CC(C)(C)CC3NC(=O)CCn2cncn2)cc1 (stereo not drawn) 4.79%, COc1ccc(-n2c(=O)c3c(C)c(C)sc3n(Cc3cccc(F)c3)c2=O)c(OC)c1 9.42%, O=C(Nc1ccccc1)c1ccccc1OCc1ccc(F)cc1 13.5%, CC(=O)Nc1ccccc1 3.65%, CC(=O)Nc1cccc(NC(=O)c2ccccc2OCc2ccccc2)c1 9.89%, Cc1cccc(NC(=O)CC(C)(C)C)c1 5.55%, CC(=O)Nc1ccc(NS(=O)(=O)c2ccccc2)cc1 5.08%, CC(C)(C)CC(=O)Nc1ccc(C(N)=O)cc1 5.87%, Cc1ccc(S(=O)(=O)Nc2ccc(Nc3ccccc3)cc2)cc1 24.2%, CC(=O)Nc1ccc(NC(=O)Nc2ccccc2)cc1 -3.27%, COc1cc(-c2ccccc2)[nH]c(=S)n1 9.57%, CC(Sc1nc(=O)cc(N)n1CCc1ccccc1)C(=O)NCc1ccccc1 (stereo not drawn) 3.88%, COc1cccc(NC=C2C(=O)OC(C)(C)OC2=O)c1 6.91%, Cc1cc(C(=O)NNC(=S)NCC2CCCO2)cs1 (stereo not drawn) 9.6%, COc1ccc2c(CC(=O)Nc3nc(C)cs3)coc2c1 7.58%, Cc1ccc(C(=O)N(CC(=O)Nc2ccc(Cl)c(Cl)c2)Cc2ccco2)cc1 2.86%, O=C(CSc1nc(C(F)(F)F)cc(=O)[nH]1)N1CCCCCC1 -0.68%, CC(C)Cn1c(SCC(=O)c2ccc(Cl)s2)nnc1-c1ccco1 11.6%, CC1CC(C)CN(c2cc(=O)n(Cc3ccc(F)cc3)c(=O)[nH]2)C1 (stereo not drawn) 6.97%, COc1ccc(NC(=O)CN(C)S(=O)(=O)c2cccs2)cc1 16%, CCOC(=O)c1nn(-c2ccccc2F)c(-c2ccccc2)c1C(=O)c1ccccc1 5.32%, O=C(O)c1ccccc1C(=O)Nc1ccc(Br)c(C(F)(F)F)c1 8.86%, O=C(O)c1ccccc1-c1ccccc1C(=O)Nc1ccccc1 8.32%, O=C(O)c1ccccc1C(=O)Nc1ccccc1 -1.51%, O=C(Nc1ccc(Nc2ccccc2)cc1)C(Cl)Cl 25.5%, CC(=O)c1ccc(NC(=O)C(C)OC(=O)COc2ccc(C#N)cc2)cc1 (stereo not drawn) 3.94%, CC(C)C(=O)Nc1ccc(C(=O)c2ccccc2)cc1 4.76%, CC(OC(=O)COc1ccc(Nc2ccccc2)cc1)C(=O)N(C)c1ccccc1 (stereo not drawn) 24.6%, Cc1cccc(NC(=O)c2ccccc2C(=O)O)c1 3.78%, Cc1cccc(NS(=O)(=O)c2cccc(C(=O)N3CCCCCC3)c2)c1 7.68%, CCOc1ccc(NC(=O)c2cccs2)c([N+](=O)[O-])c1 9.62%, COc1ccc(COC(=O)N/N=C/c2cccs2)cc1 0.62%, Cc1ccc(/C=C2/SC(=S)N(CCCC(=O)Nc3cc([N+](=O)[O-])ccc3O)C2=O)cc1 3.56%, CCN(CC)CCNS(=O)(=O)c1ccc(Cl)cc1 5.79%, Cc1cc2ncn(-c3ncnc4sc(C)c(C)c34)c2cc1C 6.72%, CC1CCN(C(=O)c2nc[nH]c2C(=O)O[C@H](C)c2ccccc2)CC1 9.03%, O=C(Nc1ccccc1)C1CCCCC1 -3.44%, Oc1ccc(NCc2cccc(OCc3ccccc3)c2)cc1 9.79%, Oc1ccc(NCc2cccc(OCc3ccc(F)cc3)c2)cc1 3.64%, CC(C)CC(=O)Nc1ccc(Nc2ccccc2)cc1 22.4%, CCCC(=O)Nc1ccc(Nc2ccccc2)cc1 22.6%, CC(=O)Nc1ccc(S(=O)(=O)Nc2nc3ccccc3nc2Nc2ccc(O)c(C(=O)O)c2)cc1 9.87%, CC(=O)Nc1ccc(S(=O)(=O)Nc2nc3ccccc3nc2Nc2ccccc2)cc1 4.86%, O=C(Nc1ccccc1)c1ccc(NC(=O)C2CC2)cc1 3.78%
